Assay outcomes deposited in PubChem by Sanford-Burnham Center for Chemical Genomics.
A selection: hits, their analogues and other compounds. The true share with any hit is near 28%.
CYP2C9 activ = human CYP2C9 activators, primary screen, biochemical, luminescence; Cytochrome P450 2C9 (Homo sapiens), P11712; recombinant CYP2C9, luciferin-H conversion; active compounds read high; factor 1 = untreated enzyme, 0 = blocked; activation factor at 5 µM; 1.4% of 96,000 active; AID 1024, 2008;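 active = activation factor of 2 or more for CYP2C9 at a 5 µM dose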;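 note: 0 = sulfaphenazole-blocked wells and 1 = vehicle-only wells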
Target sequence (P11712 whole entry, looked up): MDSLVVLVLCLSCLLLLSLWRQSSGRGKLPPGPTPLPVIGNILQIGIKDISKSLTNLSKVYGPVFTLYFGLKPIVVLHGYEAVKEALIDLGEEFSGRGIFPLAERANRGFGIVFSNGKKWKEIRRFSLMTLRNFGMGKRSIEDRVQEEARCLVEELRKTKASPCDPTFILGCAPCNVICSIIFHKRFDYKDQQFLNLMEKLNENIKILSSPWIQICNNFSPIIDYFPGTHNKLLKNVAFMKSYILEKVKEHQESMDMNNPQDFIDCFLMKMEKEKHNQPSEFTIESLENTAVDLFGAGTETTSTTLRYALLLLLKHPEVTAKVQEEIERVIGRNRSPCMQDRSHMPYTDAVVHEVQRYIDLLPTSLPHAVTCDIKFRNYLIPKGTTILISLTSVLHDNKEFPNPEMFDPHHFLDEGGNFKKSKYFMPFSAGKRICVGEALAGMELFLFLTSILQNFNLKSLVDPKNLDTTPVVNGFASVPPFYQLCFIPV
CYP2C19 inh = blockers of cytochrome P450 2C19 activity – biochemical, luminescence, ADME assay, primary screen; P33261; CYP2C19 Supersomes, luciferin-H EGE luminescence, 30 min; inhibition, % at 5 µM; 21% of 96,000 active; AID 778, 2007;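 active = CYP2C19 inhibition above a set limit at 5 µM in the primary screen, cut at about 50% in these data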;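 note: plate controls were negative control wells for no effect and 2.5 mM tranylcypromine positive control for full effect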
CYP2C19 act = human CYP2C19 activators, primary screen, biochemical, luminescence. Cytochrome P450 2C19 (Homo sapiens), P33261. recombinant CYP2C19, luciferin-H EGE luminescence; active compounds read high; 0 = fully inhibited enzyme, 1 = untreated enzyme. activation factor at 5 µM. 96,000 tested, under 10 active;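 active = activation factor of at least 2 at 5 µM in the primary screen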;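 note: 0 = wells with 2.5 mM tranylcypromine and 1 = vehicle-only wells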
Pyk2 oligo antag = antagonists of Pyk2 self-association, primary screen, Q293 cells, FERM NanoBiT luminescence, HTS | Protein-tyrosine kinase 2-beta (Homo sapiens), Q14289 | 0.83% of 99,000 active | AID 1347419, 2020 | active compounds read low | z-score (the deposit names both 25 µM and 10 µM);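 active = Z-score of -3 or lower, scaled per plate to the spread of control and sample wells; inactive = z-score above -3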;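 note: negative z-score means lost luminescence so less FERM oligomerization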
CYP2C9 inh = blockers of cytochrome P450 2C9 activity – biochemical, luminescence, ADME assay, primary screen; 20% of 96,000 active; AID 777, 2007; inhibition, % at 5 µM; P11712; CYP2C9 Supersomes, luciferin-H conversion;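 active = blocking of liver enzyme CYP2C9 beyond about 50% at 5 µM, limit read from the data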
Numbers without * were called inactive; x = no result given.

SMILES | CYP2C9 activ | CYP2C19 inh | CYP2C19 act | Pyk2 oligo antag | CYP2C9 inh
COc1ccccc1-c1nc(C#N)c(N2CCc3ccccc3C2)o1 | 0.3 | 84* | 0.2 | -0.67 | 75*
O=C(CSc1nc2ccccc2o1)NC(=O)NCc1ccccc1 | 0.7 | 28 | 0.7 | -0.4 | 30
CCC(=O)NC1(C(F)(F)F)C(=O)NC(C)=C1C#N (stereo unspecified) | 1 | 12 | 0.9 | -0.23 | 4
CCn1cnc2cc(NCc3nc4ccccc4n3Cc3ccccc3)ccc21 | x | x | x | -0.86 | x
Cn1c(SCC(=O)NC(C)(C)C)nnc1-c1cnccn1 | 0.8 | 8 | 0.9 | 0.5 | 18
Cc1cc(NC(=O)CSc2nc3cc4c(cc3c(=O)n2CCc2ccccc2)OCO4)no1 | 0.5 | 59* | 0.4 | 0.34 | 46
CCCOc1ccc(C(=O)N2CCN(c3ccc(NC(=O)CC)cc3Cl)CC2)cc1 | 0.1 | 96* | 0 | -1.5 | 86*
CCOC(=O)CC1C(=O)NCCN1S(=O)(=O)c1ccc(Cl)cc1Cl (stereo unspecified) | 0.8 | 15 | 0.8 | 0.71 | 24
CCOc1ccc(C(C)=O)cc1CSc1nnc(-c2cccs2)n1CC1CCCO1 (stereo unspecified) | 0.2 | 90* | 0.1 | -0.58 | 82*
COCCNC(=O)c1ccccc1NC(=O)c1ccccc1N(C)S(C)(=O)=O | x | x | x | 0.02 | x
CCCn1c(NCc2cc(C)ccc2O)nc2ccccc21 | 0.8 | 53* | 0.5 | -1.1 | 25
CC1=CC(C)(C)N2C(=O)C3(C(C#N)=C(N)Oc4cc(C)oc(=O)c43)c3cc(C)cc1c32 (stereo unspecified) | x | x | x | -1.7 | x
O=C(CCCNS(=O)(=O)c1ccc(Br)cc1)N1CC[C@@]2(O)CCCC[C@H]2C1 | 1 | 2 | 1 | -0.2 | 4
Cc1ccccc1CN(c1ccc(C(=O)Nc2cccnc2)cc1)S(C)(=O)=O | 0 | 98* | 0 | -0.59 | 96*
CN(Cc1nnc(SCC(=O)NCCc2ccccc2)n1C)S(=O)(=O)c1ccccc1 | 0.5 | 9 | 0.9 | -0.77 | 46
Cc1cccc(NS(=O)(=O)c2ccc(C3CCCCC3)cc2)c1 | 0.6 | 69* | 0.3 | -1 | 44
O=S(=O)(Nc1nc2ccccc2nc1N1CCN(c2ccccc2F)CC1)c1ccc(Cl)cc1 | 0 | 29 | 0.7 | -2.3 | 100*
Fc1ccc(NC(=S)N/N=C/c2ccc(F)c(F)c2)c(F)c1 | 0.8 | 54* | 0.5 | 0.72 | 23
Cc1cc(Nc2ccccc2Cl)n2nnnc2n1 | 0.9 | 11 | 0.9 | 0.41 | 6
COc1cc(NC(=O)c2ccc3c(c2)OCO3)ccc1NC(=O)C(C)C | 0.6 | 45 | 0.5 | 1.1 | 44
Cc1ccc2c(N)c(C(=O)N(c3ccccc3)c3ccccc3)sc2n1 | x | x | x | 0 | x
Cc1ccc(Cn2nnc3c(=O)n(Cc4ccccc4C)cnc32)cc1 | 1.6 | 0 | 1 | x | -62
CC(=O)Nc1sc(C)c(C)c1C(=O)Nc1ccc(C)cc1 | 0.7 | 14 | 0.9 | 0.52 | 34
COc1ccccc1-c1nnc(SCC(=O)NC2CCCCC2)o1 | 1.9 | 54* | 0.5 | x | -93
CC(C)CNC(=O)CN(C1CCCCC1)S(C)(=O)=O | 1.1 | 12 | 0.9 | 0.05 | -8
SMILES | CYP2C9 activ | CYP2C19 inh | CYP2C19 act | Pyk2 oligo antag | CYP2C9 inh
O=C(CN(C1CCCCC1)S(=O)(=O)c1ccc(F)cc1)Nc1ccc2c(c1)OCO2 | x | x | x | -1.6 | x
CCOc1cc(-c2nc3ccccn3c2NCC2CCCO2)ccc1O (stereo unspecified) | 0.2 | 37 | 0.6 | 0.41 | 75*
CCOC(=O)C1=C(C)OC(N)=C(C#N)C1c1ccc(OC)c(C)c1OC (stereo unspecified) | 0.4 | 73* | 0.3 | -1 | 55*
CCN(C(=O)Cn1c(=O)n(Cc2ccccc2)c(=O)c2ccccc21)c1cccc(C)c1 | 0.1 | 5 | 1 | -2.1 | 86*
COc1ccc(CC(=O)Nc2ccc(-c3cn4cccc(C)c4n3)cc2)cc1OC | 1 | 3 | 1 | -0.35 | 2
CC(Oc1ccc(Cl)cc1Cl)C(=O)N(Cc1ccco1)C1CCS(=O)(=O)C1 (stereo unspecified) | 0.8 | 48 | 0.5 | -0.3 | 21
COc1ccc(C(=O)Nc2nc(-c3cccs3)cs2)cc1 | 0.6 | 25 | 0.7 | -1.4 | 41
COc1ccccc1C(CC(N)=O)c1ccco1 (stereo unspecified) | 1.4 | -14 | 1.1 | -0.08 | -44
Cc1nn2c(N3CCCC3)cc(C(C)C)nc2c1-c1ccccc1 | 1.1 | -8 | 1.1 | -0.3 | -14
CCOC(=O)CSc1nc(Nc2ccc3c(c2)OCO3)c2ccccc2n1 | 0 | 86* | 0.1 | -3* | 98*
O=C(CN1C(=O)c2ccccc2C1=O)N1CCOCC1 | 0.8 | 10 | 0.9 | 0.6 | 15
CCSc1nnc(NC(=O)CN(C)S(=O)(=O)c2ccc(F)cc2)s1 | 0.2 | 81* | 0.2 | -0.77 | 75*
COC(=O)c1ccccc1NS(=O)(=O)c1cn(C)c(=O)n(C)c1=O | 0.9 | 9 | 0.9 | x | 8
Cc1ccccc1-n1nc(C)c2cc(C(=O)N3CCN(S(=O)(=O)c4ccc(F)cc4)CC3)sc21 | 0.2 | 11 | 0.9 | -0.78 | 75*
COCCn1c(SCC(=O)Nc2nc(C)c(Cl)cc2Cl)nc2ccccc21 | 0.8 | 96* | 0 | -0.86 | 22
COC(=O)C1=C(C)N=C2SCCC(=O)N2C1/C=C/c1ccccc1 (stereo unspecified) | 0.7 | 35 | 0.7 | 0.2 | 28
CCN(c1ccccc1)S(=O)(=O)c1ccc(C(=O)Nc2nnc(COC)o2)cc1 | 0.3 | -8 | 1.1 | -2.3 | 70*
CN1CCc2c(sc3nc(SCC(N)=O)n(-c4ccccc4)c(=O)c23)C1 | 0.8 | 69* | 0.3 | -0.15 | 16
CCCCn1c(SCC(=O)c2ccc3c(c2)OCCO3)nnc1-c1ccco1 | 0.4 | 48 | 0.5 | -0.55 | 56*
CC1CCc2c(C(=O)N3CCN(S(=O)(=O)c4cccs4)CC3)csc2C1 (stereo unspecified) | 0.2 | 78* | 0.2 | -1.1 | 77*
COc1ccc(NC(=O)CSc2nnc(C3CC3)n2-c2ccccc2)cc1 | 0.6 | 26 | 0.7 | -0.39 | 37
CCCCNC(=O)CC1Nc2ccccc2NC1=O (stereo unspecified) | 1.2 | -18 | 1.2 | x | -17
CN(CC(=O)Nc1ccc(Cl)cc1)S(=O)(=O)c1cccc2cccnc12 | 0.3 | 48 | 0.5 | x | 68*
COc1ccc2c(CC(=O)NCc3ccc4c(c3)OCO4)coc2c1 | 0.1 | 96* | 0 | 0.2 | 89*
Cc1ccc(N(CC(=O)Nc2ccccc2C(=O)NCc2ccco2)S(=O)(=O)c2ccccc2)cc1C | 0 | 92* | 0.1 | -1.8 | 98*
SMILES | CYP2C9 activ | CYP2C19 inh | CYP2C19 act | Pyk2 oligo antag | CYP2C9 inh
O=C(CSCC(=O)N1CCCCC1)Nc1nc(-c2ccc(Cl)s2)cs1 | 0.5 | 58* | 0.4 | x | 47
COc1ccc(N2CCN(C(=O)c3ccc(NS(=O)(=O)c4cccc(F)c4)cc3)CC2)cc1 | 0.1 | 24 | 0.8 | -0.13 | 90*
COc1cccc(NC(=O)Cn2cnc3sc(C)c(S(=O)(=O)N4CCCCC4)c3c2=O)c1 | 0.3 | 18 | 0.8 | -2.2 | 66*
COC(=O)c1cc(NCc2cccs2)ccc1N1CCOCC1 | 0.4 | 77* | 0.2 | -0.22 | 64*
O=C(CSc1nnc2sc3ccccc3n12)c1ccco1 | 1.8 | 51* | 0.5 | 0.13 | -78
CCN(CC)c1nc(N)nc(N(c2ccccc2)c2ccccc2)n1 | 0.8 | -3 | 1 | x | 24
CC(CP(=O)(O)O)NC(=O)Cc1ccccc1 (stereo unspecified) | 1.2 | -10 | 1.1 | 0.04 | -22
O=C(CSc1nnnn1-c1cccnc1)Nc1ccc(OCc2ccccc2)cc1 | 0.5 | 14 | 0.9 | -0.62 | 47
